TSHR antag – Antagonists of the Thyroid Stimulating Hormone Receptor: HTS campaign; AID 504810, 2011; TSHR-expressing cells, TSH-stimulated cAMP HTRF, 2 h; hits give low values; activity change, negative = inhibition, % at 11.5 µM; 330,000 tested, 0.2% active;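 active = activity change below a set negative limit, meaning inhibition stronger than a set level, cut at about -70% in these data; inconclusive = activity change between two set negative limits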; note: % is set by controls: 0 for no effect and ±100 for the full control effect
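Freshly harvested TSHR cells receive pin-tooled compound, then EC80 TSH at 4nM final. After 2 hours at 37 deg C, antibody in lysis buffer and cAMP-d2 are added; 30 minutes at ambient temperature precede the HTRF read.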
PTHR1 ag – qHTS for PTHR1 Agonists: Primary Screen | HEK293 GP2 PTHR1 cells, GloSensor cAMP luminescence, 1 h | Potency, µM (series often up to 115 µM), for the others: at the highest dose activation, most hits filed as activators | 410,000 tested, 0.075% active; note: potency is the fitted concentration of half-maximal effect; nearly all actives have a fitted effect of over 55% in size
Target sequence (Q03431 whole entry, looked up): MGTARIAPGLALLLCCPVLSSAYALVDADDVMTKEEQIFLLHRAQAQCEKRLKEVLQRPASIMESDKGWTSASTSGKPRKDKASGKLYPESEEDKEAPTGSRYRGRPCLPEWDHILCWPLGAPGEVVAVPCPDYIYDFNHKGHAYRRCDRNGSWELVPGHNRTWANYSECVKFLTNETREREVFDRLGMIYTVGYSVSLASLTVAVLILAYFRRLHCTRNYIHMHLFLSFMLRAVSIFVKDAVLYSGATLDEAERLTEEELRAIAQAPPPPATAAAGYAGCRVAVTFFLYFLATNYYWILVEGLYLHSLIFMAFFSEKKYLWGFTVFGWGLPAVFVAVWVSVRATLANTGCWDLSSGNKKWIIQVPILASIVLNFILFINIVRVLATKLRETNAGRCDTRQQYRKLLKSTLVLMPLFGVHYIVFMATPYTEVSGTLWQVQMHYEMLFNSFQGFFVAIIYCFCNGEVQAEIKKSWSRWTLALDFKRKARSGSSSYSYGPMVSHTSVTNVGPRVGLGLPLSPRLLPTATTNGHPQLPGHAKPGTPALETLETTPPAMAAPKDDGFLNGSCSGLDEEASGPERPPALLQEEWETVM
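HEK-293-derived GP2 cells expressing PTHR1 and a GloSensor cAMP reporter, 3,000/well, plated overnight, given luciferin plus IBMX (each 0.5 mM as added) for 1 h at 37 °C, then compound for 1 h at 37 °C. Luminescence was read after 15 min at room temperature.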
TCR activator – Activators of T cell receptors: qHTS campaign | primary human leukocytes, anti-CD3, IL-2 HTRF, 48 h | Potency, µM (doses to about 9.22 µM), without a hit: top-dose activation of IL-2 secretion, actives largely listed as activators | 330,000 tested, under 10 active | AID 504894, 2011; note: % of control where 0% means no effect
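HTRF read-out of IL-2 secretion: europium cryptate donor excited at 320nm, d2 acceptor emission at 665nm. Cells were primary human leukocytes incubated 48 hr with compounds and a-CD3 beads, supplying TCR signal only.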
RXFP1 antag – qHTS Assay for Antagonists of the Relaxin Receptor RXFP1; Relaxin receptor 1 (Homo sapiens), Q9HBX9; HEK293-RXFP1, relaxin-stimulated cAMP HTRF, 30 min; hits give low values; activity change, negative = inhibition, % at 57.5 µM; 350,000 tested, 0.59% active; AID 1259400, 2018;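 active = activity change of -60% or lower, but not beyond a set lower limit; inconclusive = change between -60% and -40%, or beyond the set limit; inactive = change above -40%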; note: % is set by controls: 0 for no effect and ±100 for the full control effect
RXFP1 agonist – qHTS Assay for Agonists of the Relaxin Receptor RXFP1; Relaxin receptor 1 (Homo sapiens), Q9HBX9; HEK293T-RXFP1 cAMP TR-FRET, 30 min; response scale: percent of porcine relaxin response, buffer zero; Potency, µM (highest dose often 57.5 µM), for the others: top-dose activation, usual class: activators; 370,000 tested, 0.3% active; AID 2676, 2010; note: potency is the fitted concentration of half-maximal effect; % is set by controls: 0 for no effect and ±100 for the full control effect; nearly all actives have a fitted effect of over 60% in size
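Agonist response is measured as cAMP accumulation in an RXFP1-transfected HEK293T line under PDE4 inhibition. Values are scaled between buffer-only and 29 nM porcine relaxin, and EC50s come from standard Hill equation fits.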
NPSR antag – qHTS Assay for Antagonists of the Neuropeptide S Receptor: cAMP Signal Transduction; Q6W5P4; CHO-NPSR cells, cAMP TR-FRET, antagonist mode; Potency, µM (series often up to 38.3 µM), inactives show top-dose activity change, negative = inhibition, most hits filed as inhibitors; 220,000 tested, 1% active; AID 1461, 2008; note: potency is the fitted concentration of half-maximal effect; % is set by controls: 0 for no effect and ±100 for the full control effect; nearly all actives have a fitted effect of over 50% in size
* hit, by the source's call; i = inactive; u = inconclusive; x = no result given; ! = not active in a repeat; [ ] = dose if it differs, or a comment. Shown is part of a subset that was picked to be rich in hits. Unless noted, calls come from the whole dose curve; as a rule, active = well fitted curve in the direction sought with a large enough effect; inconclusive = small, poorly fitted or top-dose-only effect, or another doubt; inactive = no such curve, though single readings can be large; an effect the other way counts as inactive or inconclusive.

SMILES | TSHR antag | PTHR1 ag | TCR activator | RXFP1 antag | RXFP1 agonist | NPSR antag
COc1cc(-c2cc(OC)c3c(C)oc(C)c3c(=O)c2)ccc1OC(=O)c1ccccc1Cl | x | -87% | x | u | 3% | x
O=C1C=CC(=O)c2c(O)c(N3CCN(CCO)CC3)c(Cl)c(O)c21 | x | -52% | 6% | u | x | x
CCn1c(SCC(=O)Nc2ccc(C)cc2Br)nnc1-c1nonc1NC(C)=O | x | i | x | -2 | 0% | x
Nc1nc(Cl)nc2c1ncn2[C@@H]1O[C@H](CO)[C@@H](O)[C@@H]1F | x | x | x | 9 | x | x
COc1ccc2c(c1)oc(=O)c1ccccc12 | 3 | -53% | -7% | 2 | -2% | -15%
CCc1ccc(Cn2c(CNS(=O)(=O)c3ccc([N+](=O)[O-])cc3)nc3cccnc32)cc1 | x | i | x | -25 | 0% | x
CCOc1ccccc1N(C)C(=O)C1CCCN(c2ncnc3onc(-c4ccc(F)cc4)c23)C1 (centres undefined) | x | i | x | -12 | -1% | x
O=C1NC(=O)/C(=C/c2ccc3c(c2)OC(F)(F)O3)S1 | -44 | x | x | x | x | x
O=C(Nc1ccc(-c2cn3cccnc3n2)cc1)c1cc(Br)ccc1Cl | x | i | x | x | -2% | x
CCN(CC)CCOc1ccc(C(O)(Cc2ccc(Cl)cc2)c2ccc(C)cc2)cc1 (centres undefined) | x | x | x | -91* | x | x
Cc1sc2nc[nH]c(=S)c2c1-c1ccccc1 | -16 | -8% | 8% | -91* | 3% | -19%
Cc1ccc(C)c(CNC(=O)c2ccc3c(c2)nc2n3CCC(C)C2)c1 (centres undefined) | x | i | x | -35 | 2% | x
Cc1ccc(CNC(=O)CCCCCn2c(=O)c3sccc3n(CC(=O)Nc3ccc(C)c(F)c3)c2=O)cc1 | x | i | x | -4 | 32µM* | x
CN(C)CCNc1nc2sc3c(c2c(=O)n1Cc1ccccc1)CCCCC3 | 5 | i | -4% | -92* | 0% | x
CC[C@H](C)C(=O)O[C@H]1CCC=C2C=C[C@H](C)[C@H](CC[C@@H]3C[C@@H](O)CC(=O)O3)[C@H]21 | -10 | -25% | -1% | x | 0% | 16µM*!
Cc1ccc(C(=O)N(CCCN(C)C)c2nc3ccc(Cl)cc3s2)cc1C | 18 | i | 10% | -100* | 0% | -46%
CC(C)(C)C(=O)NCCc1nc2ccccc2n1CCCCOc1ccc(Cl)cc1 | x | -38% | x | -85* | -1% | x
COc1ccc(NC(=O)C2CCCN(S(=O)(=O)c3ccc(Br)s3)C2)cc1 (centres undefined) | x | -9% | x | 5 | 4% | x
CNC(=O)c1c(I)c(NC(C)=O)c(I)c(C(=O)O)c1I | x | x | x | 6 | x | x
CN(C)c1ccc2nc3ccc(=O)cc-3sc2c1 | x | -87% | x | u | x | x
CC1(C)CC(NC(=O)c2sc3cc(Cl)ccc3c2Cl)CC(C)(C)N1 | -7 | i | -5% | -60* | 0% | 12%
Cc1ccc(OCC(=O)Nc2ccc3nc(SCCOc4ccccc4)sc3c2)cc1 | x | -75% | x | x | 23% | x
Cc1ccc2c(n1)Oc1ccc(C(C)C(=O)OCC(=O)N(C)C)cc1C2 (centres undefined) | x | x | x | -5 | x | x
Cc1oc2ncn(CC(C)C)c(=O)c2c1C(=O)N1CCN(c2cccc(C(F)(F)F)c2)CC1 | x | i | x | x | -1% | x
O=[N+]([O-])c1cc2oc3c(c2c(C=NCc2ccccc2)c1O)CCCC3 | -35 | i | 0%[46.1 µM] | -18 | 5% | 10µM*
CC1(C)Cc2c(C#N)c(N3CCN(C(=O)c4ccco4)CC3)nc(-c3ccco3)c2CS1 | 19 | 1%[57.5 µM] | -1%[46.1 µM] | -2 | 2% | 10µM*
N#Cc1c(-c2ccccc2)nc(SCC(=O)Nc2nnc(C(F)(F)F)s2)[nH]c1=O | -8 | -3% | 2% | 22 | 18µM* | -44%
Cc1cc(C)c(OCCCCNCc2ccccc2)c(Cl)c1 | 25 | i | 0% | -107* | 1% | 2%[46.1 µM]

Assay outcomes (PubChem BioAssay)
